Screening data (PubChem BioAssay)
In the library only some 3.4% were active in any assay of this set; here they are far more common.
FXN GAA850 act – increases GAA850 frataxin promoter reporter activity | HEK293 lucGAA850 FXN promoter luciferase reporter, 24 h; percent of 10 µM SAHA response | activation, % at 6 µM | 0.56% of 360,000 active | AID 540364;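 active means activation above the average of all compounds screened plus 3 SD, cutoff fixed separately per campaign, cut at about 7.5% in these data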;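 further: 0% = DMSO wells and 100% = 10 µM SAHA wells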
GalR3 antagonist – antagonists of human GalR3; O60755; HEK293 GalR3-CNG cAMP membrane potential fluorescence; galR3 body fused to GalR1 C-terminus; inhibition, % at 3 µM; 0.44% of 360,000 active;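 active means inhibition above the screen-wide average plus 3 SD, cut at about 13% in these data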;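 further: forskolin and galanin both at EC90 stimulate the cells; cAMP rise reported by CNG channel membrane potential dye signal; 0% = forskolin plus galanin with DMSO and 100% = forskolin alone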
H9c2 protect – myocardial damage modulation in H9c2 cells. H9c2 cardiomyocytes, H2O2 injury protection, ATPLite, 2 h. protection from H2O2 cell death, % at 20 µM. 0.63% of 360,000 active. AID 588492;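 active means compounds giving at least 50% protection of heart cells from peroxide-induced death in the single-dose screen, raw or plate-pattern-corrected value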;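 further: 0% = DMSO wells with peroxide and 100% = DMSO wells without peroxide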
SMARCA2 act – increases SMARCA2 function in MMTV reporter cells; 1% of 370,000 active; AID 652017; activation, % at 9.1 µM; MG213 cells, MMTV-luciferase reporter, dexamethasone, overnight; in the data active means activation above about 7.8%;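 further: 0% = vehicle wells and 100% = reference activator wells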
NR2F2 inh – inhibitors of human COUP-TFII (NR2F2). HEK293T NGFI-A luciferase reporter, luminescence. inhibition, % at 8.6 µM. 0.7% of 370,000 active. AID 686940;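 active means inhibition above a per-plate cutoff, mean inhibition of test wells between control levels plus 3 SD, cut at about 38% in these data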;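 further: cells cotransfected with COUP-TFII expression vector driving the NGFI-A reporter; 0% = median of COUP-TF2 test wells and 100% = reporter-only cells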
Target sequence (P24468 whole entry, looked up): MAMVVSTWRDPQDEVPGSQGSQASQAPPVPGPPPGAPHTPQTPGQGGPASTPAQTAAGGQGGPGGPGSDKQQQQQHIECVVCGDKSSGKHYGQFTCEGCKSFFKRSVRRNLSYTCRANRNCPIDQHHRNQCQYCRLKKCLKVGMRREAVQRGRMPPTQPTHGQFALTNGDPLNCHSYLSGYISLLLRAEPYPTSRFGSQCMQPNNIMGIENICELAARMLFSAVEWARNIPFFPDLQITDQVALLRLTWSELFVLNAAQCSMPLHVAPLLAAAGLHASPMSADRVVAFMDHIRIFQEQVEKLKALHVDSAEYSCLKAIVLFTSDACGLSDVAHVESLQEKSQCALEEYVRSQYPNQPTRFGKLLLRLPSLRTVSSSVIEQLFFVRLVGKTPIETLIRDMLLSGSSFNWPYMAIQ
Gli-Sufu antag – antagonists of Gli-Sufu signaling | 0.74% of 340,000 active | AID 588413 | inhibition, % at 5 µM | Sufu-KO-LIGHT fibroblasts, Gli luciferase reporter luminescence;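 active means inhibition above about 55%, limit read from the data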;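 further: 0% = DMSO-treated cells and 100% = wells with medium but no cells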
An asterisk follows results filed as active; · = no result given.

SMILES	FXN GAA850 act	GalR3 antagonist	H9c2 protect	SMARCA2 act	NR2F2 inh	Gli-Sufu antag
COC(=O)c1ccc(NC(=O)COC(=O)c2cccc3c(=O)c(C)c(-c4ccccc4)oc23)cc1	5	-3	25	0	7	1
O=[N+]([O-])c1ccc(Nc2c3ccccc3nc3ccccc23)cc1	5	-1	-18	-1	-15	20
COc1ccc([C@H]2CC(=O)C=C(c3ccccc3)C2)cc1OC	1	-8	-3	2	16	-13
CCN(Cc1ccccc1)C(=O)c1cc2c(=O)oc3ccc(C)cc3c2s1	1	2	97*	-1	5	-2
CCc1ccc(C(=O)CN2C(=O)NC3(CCCCCC3)C2=O)cc1	1	-2	-8	7.9*	-38	-28
CCCN1CCCCC(NC(=O)c2c(F)cccc2F)C1=O (stereo not drawn)	·	2	·	0	5	·
CCN1C(=O)[C@H]2[C@@H](c3ccc(C)cc3)N3C(=O)N(c4cccc(Br)c4)C(=O)[C@@]3(Cc3ccccc3)[C@H]2C1=O	-5	-7	4	0	4	11
COc1ccc(-c2cc(NC(C)=O)c3ncc(-c4ccc(OC)c(OC)c4)n3c2)cc1OC	3	-2	67*	1	-13	·
CCOC(=O)Cn1c(=NC(=O)c2cc(-c3cccs3)nc3ccccc23)sc2cc(S(N)(=O)=O)ccc21	0	-5	75*	-1	5	7
CCOc1ccc(C(=O)NCc2cccs2)cc1	5	-5	-12	7.9*	-22	-27
COc1ccc(Nc2nc3ccccc3n3nnnc23)cc1	4	-4	32	4	-4	-8
Cc1ccc(SCc2cc(=O)[nH]c(Nc3nc(C)c4ccc(C)cc4n3)n2)cc1	1	-2	2	-3	-7	1
CC(=C1C(=O)c2ccccc2C1=O)N1CCc2ccccc2C1	1	-9	12	7.9*	-11	-5
O=c1cc(CSc2ccc([N+](=O)[O-])cc2)nc2sccn12	1	-3	72*	-1	-24	-19
O=C(N/N=C/c1ccccn1)c1cc(-c2ccc(Br)cc2)nc2ccccc12	1	-5	45	-2	4	72*
O=C(C[C@H]1C/C=C\CC[C@H](Cc2ccc(F)cc2)C(=O)O[C@H](c2ccccc2)CNC1=O)N[C@H](CO)Cc1ccccc1	-1	-6	90*	-1	-3	10
CCCCCOc1ccc(Cn2ccnc2)cc1[N+](=O)[O-]	4	-9	-16	1	2	2
COc1ccc(OCCNC(=O)/C=C/c2ccccc2)cc1	0	-5	-4	2	-11	-7
CCCCC(=O)NC(c1cccc([N+](=O)[O-])c1)c1ccc2cccnc2c1O (stereo not drawn)	-6	-12	39	-2	30	62*
COC(=O)CC[C@H](/C=C/C(=O)OC(C)(C)C)Sc1ccc(C(C)(C)C)cc1	·	·	·	3	-4	·
CC(C)COP(=O)(OCC(C)C)C(Nc1ccccc1)c1ccc2c(c1)OCO2 (stereo not drawn)	-3	-5	67*	0	7	4
COc1ccc(C)cc1Nc1n[n+](-c2ccccc2)c(-c2cc(OC)c(OC)cc2Br)s1	-1	-7	-11	-1	12	10
CNc1cccnc1C=NNC(N)=S	-13	2	29	-2	-11	84*
CC(C)C[C@H](NC1(C(=O)NC2CCCCC2)CCN(C(=O)OC(C)(C)C)CC1)C(=O)NCCc1c[nH]c2ccccc12	·	·	·	·	15	·
COC(=O)c1ccccc1NC(=O)/C=C/c1cc(OC)c(OC)c(OC)c1	0	-2	57*	0	16	11
SMILES	FXN GAA850 act	GalR3 antagonist	H9c2 protect	SMARCA2 act	NR2F2 inh	Gli-Sufu antag
CCN(C[C@H]1N[C@@](CC)(C(=O)OC)[C@H]2C(=O)N(Cc3ccccc3)C(=O)[C@@H]12)S(=O)(=O)c1ccc(F)cc1	7	-8	59*	-2	-11	8
CCN(CC)c1ccc(C2C(C(=O)OC(C)C)C(=O)CC(C)(O)C2C(=O)OC(C)C)cc1 (stereo not drawn)	-4	-8	75*	-2	1	17
CCCCn1c(N)c(N(Cc2ccccc2OC)C(=O)c2sccc2C)c(=O)[nH]c1=O	1	-2	-3	-2	10	-8
O=C(Nc1ccc(N2CCN(C(=O)c3ccccc3)CC2)c(Cl)c1)c1ccco1	-2	0	-8	-1	16	-13
COc1cc(-c2cc(NC=O)c3ncc(-c4ccccc4)n3c2)cc(OC)c1OC	4	-7	96*	-1	-61	·
COC(=O)[C@]12C[C@H](CC(=O)N3CCOCC3)C(=O)N(Cc3ccc4c(c3)OCO4)C1=C[C@H](C(C)C)O[C@@H]2C1CC1	·	·	·	-1	6	·
COCCn1c(C)cc(C(=O)CSc2ccc(NC(C)=O)cc2)c1C	-2	-2	3	5	-13	8
CCCCCCCCCCOC(=O)Cn1c(COc2ccccc2C)[n+](C)c2ccccc21	0	·	-15	·	·	85*
Cc1ccc(C(=O)Nc2nc(-c3ccccn3)cs2)cc1S(=O)(=O)N1CCOCC1	-3	-7	73*	-2	28	37
Cn1nc(C(=O)Nc2nc3ccccc3[nH]2)c2ccccc2c1=O	2	-9	5	16*	-37	-18
CC(C)C[C@H](NC(=O)c1nc[nH]c1C(=O)NCC(=O)OCc1ccccc1)C(=O)OCc1ccccc1	0	-6	-1	-2	7	-4
O=C(NCCN1CCN(C(=O)c2cccc(Br)c2)CC1)C(=O)Nc1ccc(Br)cc1	-1	-9	-4	-5	10	0
O=C(COC(=O)CNC(=O)c1sc2ccccc2c1Cl)Nc1c(Cl)cc(Cl)cc1Cl	-1	0	3	-2	-5	4
Cc1nn(-c2ccccc2)c(N2CCCC2)c1/C=N/n1cnc2scc(-c3ccccc3)c2c1=O	2	-2	62*	1	-6	-5
O=C(COC(=O)Cc1n[nH]c(=O)c2ccccc12)NNC(=O)c1ccc(Cl)cc1	1	-4	66*	-1	2	1
COC(=O)c1ccc(CNC(=O)CC[C@H]2O[C@@H](n3cc(C)c(=O)[nH]c3=O)C[C@@H]2O)cc1	·	-6	6	-3	0	·
O=C(c1ccccc1)c1nn(-c2ccccc2)c(=O)cc1C(F)(F)F	2	0	-2	-1	17	3
CN1CCc2cc(O)c(O)cc2C(c2ccccc2)C1 (stereo not drawn)	4	-1	54*	-3	13	2
O=C(Cn1[nH]c(=O)c2ccccc2c1=O)NCC1COc2ccccc2O1 (stereo not drawn)	0	-3	57*	-4	1	7
O=C1NC2(C=Cc3c(ccc4ccccc34)O2)Oc2ccccc21 (stereo not drawn)	8.6*	·	12	·	·	-37
O=C(c1ccoc1)N1CCN(c2cc(-c3ccccc3)nc3cc(-c4ccccc4)nn23)CC1	0	-7	-9	-5	14	·
